Each structure is given as a SMILES string. Records with an inconclusive call do not appear. Active and inactive are the calls of the source. Calls come from the whole dose curve; as a rule, active = well fitted cell-killing curve with a large enough effect; inconclusive = small, poorly fitted or top-dose-only effect; inactive = flat fitted curve, though single readings scatter.
% is set by controls: 0 for no effect and ±100 for the full control effect.

The assay in a line: qHTS of pediatric cancer cell lines to identify multiple opportunities for drug repurposing: Primary screen for control Hh wild type fibroblast cells (AID 1347106).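 Note: a drop in luminescence marks cytotoxicity and a rise apparent proliferation; nearly all actives have a fitted effect of over 55% in size.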 The note with it: Hh wild-type fibroblast viability, CellTiter-Glo luminescence, 48 h; series mostly up to 46 µM. The source says: Drug repurposing or repositioning has been offered as a strategy for drug development in oncology programs. This approach has special potential for childhood cancers and other rare or orphan diseases, where the expected return on new drug development has been a disincentive to pharmaceuticals.
In this project we exploit the poly-pharmacology of drugs to discover new indications via phenotypic screening of a panel of 19 well-characterized cell lines derived from solid tumors seen in children and adolescents. The goal is to identify approved drugs with previously unrecognized anticancer properties that has the potential to reveal new mechanisms and biological processes involved in carcinogenesis or drug resistance. We employed a titration-based paradigm (quantitative high-throughput screening or qHTS), where all compounds were tested at multiple concentrations for their effect on cell viability. Concentration-response curves (CRCs) were derived directly from the primary screen, and both potency and efficacy values were used to identify compounds with robust bioactivity profiles. We screened the NIH Chemical Genomics Center (NCGC) Pharmaceutical Collection (NPC) and Mechanism Interrogation Plate (MIPE) small molecule collections of approved and investigational compounds against these cell lines; and measured metabolically active cells after 48 hours of compound treatment as a proxy for cell viability.
Assay Submitter: Nathalia J. Martinez, National Center for Advancing Translational Sciences, National Institutes of Health, Rockville, MD, USA; email: natalia.martinez@nih.gov
[1] Shen, M et al. Quantitative high-throughput phenotypic screening of pediatric cancer cell lines identifies multiple opportunities for drug repurposing. Oncotarget 2017 Dec 19;9(4):4758-4772. PMID 29435139.
The cells were obtained from University of North Carolina (UNC), Pediatric Preclinical Testing Program (PPT), and Coriell Institute (CI).
qHTS cell viability assay:
Cells were assayed in growth media at a density of 500-1,000 cells/well. Five microliters of cells were dispensed into 1,536-well, white, solid-bottom, TC-treated plates (Greiner Bio One) using a multidrop dispenser and incubated at 37 degrees C, 5% CO2, under a humidified atmosphere for 5 hours. Twenty-three nanoliters of compounds and controls (neutral control DMSO or positive control bortezomib at final concentration of 2.3 µM) were subsequently transferred by Kalypsys pintool. For primary screens, the MIPE collection was tested at 11-point dilutions (final concentrations range from 0.78 nM to 46 µM) and the NPC collection at 8-point dilutions (final concentrations range from 0.59 nM to 46 µM). Compounds tested in follow-up screens were assayed at 11-point dilutions. Cells were incubated for 48 hours, followed by addition of 3 µL of CellTiter-Glo (Promega). After a 15 min incubation at room temperature, samples were analyzed for luminescence intensity using a ViewLux High-throughput CCD imager equipped with clear filters.
As to `Nc1ncnc2c1ncn2[C@@H]1O[C@H](CO)[C@@H](O)[C@H]1O`, the molecule was called inactive.

On to `O=S(=O)(O)c1cc(I)c(O)c2ncccc12`, for which the molecule was classed as inactive. Consider `NC(N)=NCCC[C@H](N)C(=O)O`, for which the activity change, negative = cytotoxic was 15% [at 4.84 µM] (inactive). As to `NC(=O)c1ncn([C@@H]2O[C@H](CO)[C@@H](O)[C@H]2O)c1N`, the result was inactive. On the same count and under the same terms, the same measure for `C[C@@H]1CN(c2c(F)c(F)c3c(=O)c(C(=O)O)cn(C4CC4)c3c2F)C[C@H](C)N1`: “inactive”.

As for `O=C(O)[C@H](O)c1ccccc1`, the molecule was classed as inactive. Regarding `O=C(O)[C@@H]1CSCN1`, the molecule was classed as inactive.

On to `N[C@H](C(=O)O)c1ccc(O)cc1`, for which the result was inactive. Regarding `CC1CC(OC(=O)C(O)c2ccccc2)CC(C)(C)N1C` (stereo not given), the call was inactive.

As for `COc1ccc(Cl)cc1C(=O)NCCc1ccc(S(=O)(=O)NC(=O)NC2CCCCC2)cc1`, the call was inactive. In the case of `O=c1[nH]c(=O)c2[nH]c(=O)[nH]c2[nH]1`, the activity change, negative = cytotoxic is 8.6% [at 9.22 µM] (inactive).

Turning to `CCOc1ccc2ccccc2c1C(=O)N[C@@H]1C(=O)N2[C@@H]1SC(C)(C)[C@@H]2C(=O)O`, the result was inactive.

Consider `CC(O)CN(CCN(CC(C)O)CC(C)O)CC(C)O` (stereo not given), for which the result was inactive. The same measure, in the same setting: the same measure for `Cn1c(=O)c2c(ncn2CC2OCCO2)n(C)c1=O`: “inactive”; for `CC(=O)Oc1c(C)c(C)c2c(c1C)CC[C@@](C)(CCC[C@H](C)CCC[C@H](C)CCCC(C)C)O2`: “inactive”. The same measure, in the same setting: the entry for `Cc1ccc2nc(N)[nH]c(=O)c2c1Sc1ccncc1` is “inactive”; for `CC(=O)OCC(=O)[C@@]1(O)CC[C@H]2[C@@H]3CCC4=CC(=O)CC[C@]4(C)[C@H]3C(=O)C[C@@]21C` it is “inactive”. `COC(=O)C1=C(C)NC(C)=C(C(=O)OC)C1c1ccccc1[N+](=O)[O-]`: the molecule was called inactive.

In the case of `CN(C)CCOC(C)(c1ccccc1)c1ccccn1` (stereo not given), the outcome was inactive. On to `CC1=C(CC(=O)O)c2cc(F)ccc2/C1=C\c1ccc(S(C)(=O)=O)cc1`, for which the outcome was inactive. Consider `O=Cc1ccccc1C=O`, for which the outcome was inactive.

Turning to `O=C(O)Cc1sc(-c2ccccc2)nc1-c1ccc(Cl)cc1`, the call was inactive. With `C[C@H](N)[C@H](O)c1cccc(O)c1`, the call was inactive. As to `CCN(CC)CCCC(C)Nc1c2ccc(Cl)cc2nc2ccc(OC)cc12` (stereo not given), the result was inactive. The same measure, in the same setting: the entry for `CC(C)C(=O)c1c(C(C)C)nn2ccccc12` is “inactive”. Still for that read-out and setting: the entry for `CCOc1nc2cccc(C(=O)O)c2n1Cc1ccc(-c2ccccc2-c2nn[nH]n2)cc1` is “inactive”; for `CC(=O)CCC(=O)O` it is “inactive”; for `CCCCOC(=O)c1ccc(O)cc1` it is “inactive”. The same measure, in the same setting: the entry for `CCC(=O)Nc1ccc(O)cc1` is “inactive”. On to `CN1CCC[C@@H]1Cc1c[nH]c2ccc(CCS(=O)(=O)c3ccccc3)cc12`, for which the outcome was inactive. Still for that read-out and setting: the entry for `c1ccc2c(CC3=NCCN3)cccc2c1` is “inactive”; for `O=C(O)COc1nn(Cc2ccccc2)c2ccccc12` it is “inactive”; for `CC[C@@]1(c2ccccc2)NC(=O)N(C)C1=O` it is “inactive”. Same read-out and setting: the entry for `CCOC(=O)c1ccc(O)cc1` is “inactive”; for `O=C1OC(OC(=O)c2cccnc2Nc2cccc(C(F)(F)F)c2)c2ccccc21` (stereo not given) it is “inactive”.

`CNCCCC1c2ccccc2C=Cc2ccccc21`: the call was inactive. As to `Cc1ncc([N+](=O)[O-])n1CC(O)CCl` (stereo not given), the molecule was called inactive. Turning to `O=S(=O)(O)NC1CCCCC1`, the molecule was classed as inactive. Take `CC(=O)c1ccc2c(c1)N(CCCN(C)C)c1ccccc1S2`: the molecule was called inactive.

On to `O=C1Nc2ccc(Cl)cc2[C@@](C#CC2CC2)(C(F)(F)F)O1`, for which the outcome was inactive.

(Values after PubChem BioAssay (NCATS).)
